Source: PubChem (several laboratories)
CCHF vOTU inh: CCHFV vOTU protease inhibition; Pep-AMC fluorescence; inhibition, % at 11.5 µM; actives 0.55% (n = 370,000); in the data active = inhibition above about 30%; also: 0% = vehicle wells with enzyme and 100% = no enzyme wells
DUSP3 inh: blocks human VHR1 dual specificity phosphatase; P51452; AID 1654; recombinant VHR phosphatase, pNPP absorbance; inhibition, % at 13.3 µM; actives 0.52% (n = 290,000); in the data active = inhibition above about 50%
PrPC TRFRET: inhibitors of human cell surface prion protein PrPC; inhibition, % at 13.8 µM; actives 0.43% (n = 370,000); AID 720596; P04156; TR-FRET read-out; in the data active = inhibition above about 24%; also: 0% = median of the test wells and 100% = reference compound wells
BH1578 lux ind: quorum light induction in luxS cqsA deficient V. cholerae; V. cholerae BH1578 lux reporter, luminescence, 6 h; activation, % at 18.7 µM; actives 0.16% (n = 350,000); AID 588436; in the data active = activation mostly above about 9.7%, no sharp cut-off
MazF activator: MazEF (E. coli) toxin RNase activation. P0AE70. FAM/BHQ RNA-DNA oligo cleavage fluorescence, 5 h. activation, % at 20 µM. actives 0.32% (n = 350,000); in the data active = activation above about 50%
Yp Topo-I inh: blocks Yersinia pestis topoisomerase I activity | Y. pestis Topo-I cleavage product accumulation, plate reader | activity, % at 10 µM | actives 0.064% (n = 360,000); in the data active = activity above about 50%, passing the limit was not always enough
PrPC confirm: cell surface PrPC inhibition, TR-FRET confirmation; shares compounds with PrPC TRFRET; cell surface PrPC level; inhibition, % at 13.8 µM; actives 65% (n = 1,500); in the data active = inhibition above about 25%
LD9 tox: counter-screen for PrPc inhibitors: cytotoxicity in LD9 cells | shares compounds with PrPC TRFRET | luminescence viability | inhibition, % at 13.8 µM | actives 29% (n = 1,500); in the data active = inhibition above about 9.5%
* hit, by the source's call; i = inactive; nt = no result shown. A selection: hits, their analogues and other compounds. The true share with any hit is near 1.8%.

SMILES	CCHF vOTU inh	DUSP3 inh	PrPC TRFRET	BH1578 lux ind	MazF activator	Yp Topo-I inh	PrPC confirm	LD9 tox
CC1CCCN(c2ccc(C(=O)Nc3ccc4c(c3)OCO4)cc2[N+](=O)[O-])C1 (centres undefined)	9	-2	31*	5	5	4	40*	9
CCOC(=O)c1ccc(NC2=CC(=O)C(=O)c3ccccc32)cc1	11	34	5	1	32	-16	nt	nt
CCCCNC(=O)C1(C(C)=O)CC(C(=O)OCC)=NO1 (centres undefined)	-1	nt	0	nt	nt	nt	nt	nt
Cc1ccc(NS(=O)(=O)c2cc(C(=O)NCc3ccccn3)ccc2Cl)cc1	0	34	40*	i	-2	1	35*	-6
CN1C(=O)[C@H]2[C@@H](c3ccc(C(F)(F)F)cc3)N[C@]3(CCCN(Cc4ccc(C(F)(F)F)cc4)C3=O)[C@H]2C1=O	3	nt	5	i	-2	1	nt	nt
COc1ccc(CN(CCN2CCOCC2)C(=O)c2cc(Cl)ccc2F)cc1OC	-5	nt	-8	nt	nt	nt	nt	nt
CC(C)Oc1ccc(C(=O)/C=C2/C(=O)Nc3ccccc32)cc1	-5	39	34*	i	-1	9	9	-11
Cc1cccc(OCc2nnc(SCC(=O)NCc3ccc4c(c3)OCO4)o2)c1	6	nt	1	0	3	19	nt	nt
CSc1ccc(/C=N/NC(=O)CN2CCN(Cc3ccccc3)CC2)cc1	7	22	-8	-1	2	20	nt	nt
Cc1ccc(NC(=O)NC(=O)COc2ccccc2C(N)=O)c(C)c1	4	nt	10	i	-7	1	nt	nt
C=C1C(=O)[C@]23C[C@H]1CC[C@H]2[C@]1(C)CCC[C@@](C)(C(=O)OC)[C@H]1C[C@@H]3O	8	nt	60*	nt	nt	nt	71*	96*
CCCCn1c(NC(=O)c2ccco2)c(S(=O)(=O)c2ccc(C)cc2)c2nc3ccccc3nc21	-12	29	20	0	-12	-1	nt	nt
Cc1csc(NC(CO)c2nc3ccccc3n2CCOCCO)n1 (centres undefined)	-11	nt	5	0	-11	2	nt	nt
COc1ccc(NC(=O)c2cc(-c3cc(Cl)ccc3OC)n[nH]2)c(OC)c1	20	nt	28*	0	nt	-4	19	1
N#Cc1ccc(NC(=O)OC2CC3CC2[C@H]2CCCCN2[C@H]3Cc2ccccc2)cc1 (some centres undefined)	-8	nt	2	nt	nt	nt	nt	nt
O=C1N=C(N2CCOCC2)S/C1=C\c1cccs1	6	8	-19	-1	15	0	nt	nt
COC(=O)/C(C(C)=O)=C(/C=C/C=C/N(C)C)N(C)C	-7	10	50*	i	-3	4	7	4
CCCc1nc(SCC(=O)NNC(=O)c2ccc(OC)cc2)c2ccccc2n1	-4	18	93*	0	-2	7	115*	-13
COC(=O)c1cc(S(=O)(=O)N2CCN(c3ccccc3Cl)CC2)cn1C	3	nt	2	nt	nt	nt	nt	nt
CCOC(=O)C1CCCN(Cc2ccc(OCc3ccccc3)cc2)C1 (centres undefined)	-8	26	2	-1	-2	27	nt	nt
CCN(CC)C(=O)CSc1nc(O)c(Cc2ccccc2)c(=O)n1-c1ccccc1	12	20	60*	i	1	4	53*	-7
O=C(Nc1ccccc1F)c1ccc(Cn2cc(Cl)cn2)cc1	-5	17	6	i	7	1	nt	nt
O=C(O)CSc1ccc2ccccc2n1	6	-18	58*	i	-1	-3	58*	-1
COC(=O)[C@]12C[C@H](CC(=O)NCCC(C)C)C(=O)N(Cc3ccccc3)C1=C[C@H](C1CCCC1)O[C@@H]2C	15	nt	-5	nt	nt	nt	nt	nt
CCCn1c(N)c(C(=O)CSc2nncs2)c(=O)[nH]c1=O	1	nt	55*	0	0	2	67*	-5
SMILES	CCHF vOTU inh	DUSP3 inh	PrPC TRFRET	BH1578 lux ind	MazF activator	Yp Topo-I inh	PrPC confirm	LD9 tox
O=C(c1cc2cc(Cl)ccc2oc1=O)N1CCCCCCC1	-8	18	1	i	9	11	nt	nt
O=C(C1CCCN(S(=O)(=O)c2cccs2)C1)N1CCN(Cc2ccccc2)CC1 (centres undefined)	-6	nt	-3	nt	nt	nt	nt	nt
CCOc1cc2[nH]c(=S)n(C(C)C)c(=O)c2cc1OCC	5	0	33*	-3	4	-1	36*	-1
CC1(C)NC(=O)N(CC(O)COc2ccc(-c3ccc(C#N)cc3)cc2)C1=O (centres undefined)	-9	22	30*	-1	1	-2	14	9
N=C1C(c2ccccc2)=C(O)CN1c1ccccc1	2	22	29*	i	-2	-1	8	-1
CC(C)C(C(=O)NCc1ccccc1)N1CCN(c2ccccc2F)CC1 (centres undefined)	-3	nt	-3	nt	nt	nt	nt	nt
O=C(NCc1ccccn1)c1coc(=O)c(Br)c1	-26	-1	27*	i	-1	0	-2	0
COc1cc(CN2CCCC(N3CCN(c4ccccc4C)CC3)C2)ccc1O (centres undefined)	0	16	-6	i	0	7	nt	nt
Cn1c(SCn2nnc3ccccc3c2=O)nc2ccccc2c1=O	nt	19	nt	nt	nt	nt	nt	nt
CC(C)C(=O)N1CCN(c2ccc(NC(=O)c3ccc([N+](=O)[O-])o3)cc2Cl)CC1	-2	33	36*	0	7	-2	11	98*
Nc1nc2ccc(Cl)cc2cc1C(=O)NCc1ccccc1Br	-15	nt	49*	nt	nt	nt	81*	-2
Cc1cccc(C(=O)OCC(=O)N2CCCCCC2)c1	-2	nt	-3	0	1	4	nt	nt
Nn1c(SCc2ccc(Br)cc2)nnc1-c1n[nH]c2c1CCC2	-1	nt	25*	nt	nt	nt	19	8
CCOc1cc(-c2noc(N)c2C(=O)OC)cc(OCC)c1OCC	-1	15	-2	-3	4	16	nt	nt
C=CC[C@H](CC(=O)N(CCO)Cc1ccccc1)C(=O)N[C@@H](COC(=O)[C@H](CC=C)CC(=O)OC(C)(C)C)Cc1c[nH]c2ccccc12	17	nt	-3	0	1	4	nt	nt
CCC(=O)N(c1nnc(SCC(=O)Nc2sccc2C(N)=O)s1)C1CC1	-21	nt	3	i	5	8	nt	nt
COc1cccc(NC(=O)CN(C)C(=O)c2cc3c(s2)CCCC3)c1	12	nt	16	-1	-2	11	nt	nt
COc1ccc(-c2ccc(SCC(=O)Nc3nccs3)nn2)cc1OC	-22	19	29*	-2	-28	21	38*	-6
CNC(=O)c1c(NC(=O)c2ccc(S(=O)(=O)N3CCCC3)cc2)sc2c1CCN(C(C)C)C2	8	-11	-16	nt	nt	nt	nt	nt
CCC(=O)NC(c1ccc(C)cc1)c1ccc2cccnc2c1O (centres undefined)	-8	11	30*	0	7	1	31*	28*
Nc1ncnc2c1ccn2[C@@H]1O[C@H](CO)[C@@H](O)[C@H]1O	-3	nt	77*	0	-1	5	68*	94*
